84 compounds from PubChem BioAssay AID624126 (The Scripps Research Institute Molecular Screening Center, 2012) can be followed below.

The structures appear in SMILES notation. Among all 360,000 compounds or so, about 1,400 (0.39%) were called active. This is one part of a sample in which actives are shown more often than they occur.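 The calls were made as follows: active = activation above its plate's cutoff, the mean activation of sample wells plus 3 SD; inactive = the rest.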

The target of the assay is Muscarinic acetylcholine receptor M4 (Homo sapiens) (UniProt P08173). Kind of assay: human M4 muscarinic receptor positive allosteric modulators, primary screen, CHO-K1 cells, Fluo-8 calcium fluorescence (AID 624126). The note with it: CHO-K1 hM4/Gqi5, Fluo-8 calcium fluorescence, ACh EC20; at 3 µM; active compounds read high; 0% = ACh EC20, 100% = maximal ACh.
Muscarinic acetylcholine receptor M4 (Homo sapiens), sequence (P08173 whole entry, looked up): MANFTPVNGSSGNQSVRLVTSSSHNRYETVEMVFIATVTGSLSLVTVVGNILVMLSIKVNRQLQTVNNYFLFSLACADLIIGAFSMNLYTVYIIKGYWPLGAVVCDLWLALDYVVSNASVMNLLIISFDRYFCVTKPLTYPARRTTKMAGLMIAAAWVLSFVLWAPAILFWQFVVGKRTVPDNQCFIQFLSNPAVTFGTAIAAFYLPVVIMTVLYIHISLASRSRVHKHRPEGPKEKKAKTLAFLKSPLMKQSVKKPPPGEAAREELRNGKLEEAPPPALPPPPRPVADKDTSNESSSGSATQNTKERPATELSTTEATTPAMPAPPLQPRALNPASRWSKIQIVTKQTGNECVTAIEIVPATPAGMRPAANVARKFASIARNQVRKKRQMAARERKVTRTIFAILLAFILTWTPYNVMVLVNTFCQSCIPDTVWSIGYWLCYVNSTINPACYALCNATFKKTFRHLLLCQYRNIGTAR
With `CSc1ncccc1C(=O)Nc1cccc(S(=O)(=O)N2CCOCC2)c1`, the activation was 7.64% (inactive). With `COc1cc(CC(=O)N2CCC(n3nccc3NC(=O)C3CC3)CC2)cc(OC)c1OC`, the activation was 0.58% (inactive).

Regarding `CC(C)(C)C(=O)Nc1ccc(-c2cn3cccnc3n2)cc1`, the activation is 1.07% (inactive). With `Cc1nc(N)sc1-c1ccccc1` the figure was 16.2% (active); with `CN(C(=O)COC(=O)c1cc(-c2ccco2)nc2ccccc12)C1CCS(=O)(=O)C1` (centres undefined), -1.7% (inactive). With `Cc1ccc(N(C(=O)c2ccc(CN3CCOCC3)o2)C(C(=O)NCCC(C)C)c2cccs2)c(C)c1` (centres undefined) the figure was 9.68% (inactive); with `c1ccc2c(c1)OCC(c1nn3cnnc3s1)O2` (centres undefined), 13.1% (inactive); with `O=C(Nc1c(Cl)cccc1Cl)C1CCC1`, 11.8% (inactive).

On to `O=C(Nc1nnc(C2CC2)s1)c1ccccn1`, for which the activation is 28.3% (active). The same measure for `Cc1cc(C)cc(N)c1`: -1.71% (inactive); for `O=C1c2ccccc2NC(c2ccccn2)N1NS(=O)(=O)c1ccccc1` (centres undefined): 16.5% (inactive). Take `Cc1cc(C)c(C)c(S(=O)(=O)N2CCN(C(=O)c3ccc4c(=O)n5c(nc4c3)CCC5)CC2)c1C`: the activation is -1.12% (inactive). With `CC(=O)c1c(OCC(=O)N(C)C2CCCCC2)ccc2c(C)cc(=O)oc12` the figure was 21.7% (active). With `Cc1cccc(C(C)C)c1NC(=O)COC(=O)C1CC(=O)N(Cc2ccccc2)C1` (centres undefined) the figure was 1.78% (inactive); with `COc1ccc(N2CC(C(=O)N[C@@H](C)C(=O)N3CCCCC3)CC2=O)cc1` (some centres undefined), -1.42% (inactive); with `O=C1C=C(c2ccc(Cl)cc2)C(=O)N1Nc1ccccc1`, -7.82% (inactive). With `CC(C)(C(=O)N1CCC1(C)C(=O)NS(=O)(=O)c1ccc(Br)cc1)c1ccccc1` (centres undefined) the figure was 1.17% (inactive). On to `CCn1c(SCC(=O)Nc2cc(C)ccc2C)nnc1-c1cnccn1`, for which the activation is 35.7% (active).

Turning to `CC(=O)n1cc([C@@H]2C=C(C(=O)N3CCN(Cc4ccc5c(c4)OCO5)CC3)O[C@H](OCc3ccc(CO)cc3)C2)c2ccccc21`, the activation was -4.81% (inactive). As to `O=C1CN(C(=O)CN2C(=O)NC3(CCCCC3)C2=O)c2ccccc2N1`, the activation is 3.42% (inactive). As for `COc1ccc(NC(=O)CCCC2CCCCC2)c(OC)c1`, the activation was 21.1% (active). The same measure for `CCc1ccc(NC(=O)CSc2nnc(-c3cnccn3)n2Cc2ccco2)cc1`: -2.71% (inactive); for `Cc1cccc2cc3c(N)c(C(=O)N4CCCc5ccccc54)sc3nc12`: -7.18% (inactive). The same measure for `O=C(CCC(=O)OCC(F)(F)C(F)F)NCc1ccccc1`: -1.61% (inactive). With `O=C(Nc1cc(F)ccc1F)c1ccc2c(=O)n3c(nc2c1)CCC3` the figure was 3.59% (inactive); with `Cc1ccc(C(=O)NCC(=O)NCc2cc(=O)n(C)c(=O)n2C)cc1`, -0.97% (inactive).

For the compound `Cn1nnc(NC(=S)NC(=O)c2ccccc2)n1`, the activation is 22.4% (inactive). Take `CCN1CCC2(CCN(Cc3cn[nH]c3-c3ccc(OC)c(F)c3)C2)C1` (centres undefined): the activation is 16.5% (inactive).

For `COc1cccc(NC(=O)C2CCCN(c3ncnc4c3nc3n4CCCCC3)C2)c1` (centres undefined), the activation is -6.71% (inactive). As for `O=C(NCCOc1ccccc1)N1[C@H]2CC[C@@H]1C=C(c1ccc(F)cc1OCc1ccccc1)C2`, the activation was -2.49% (inactive). The same measure for `COc1ccc(-c2ccc3c(c2)C2CC3CCN2CCC#N)cc1` (centres undefined): -4.51% (inactive); for `CC(Sc1ncnc2c1cnn2-c1ccccc1)C(=O)Nc1ccc(N2CCOCC2)cc1` (centres undefined): 23.6% (active).

For the compound `Cc1cnc(C(=O)N2CCCC(N3CCN(c4ccccc4F)CC3)C2)cn1` (centres undefined), the activation was 6.32% (inactive). With `CCCc1cc(=O)[nH]c(SCC(=O)c2c(N)n(CC(C)C)c(=O)n(C)c2=O)n1` the figure was 25.4% (active); with `O=C(NC1CCCCC1)C1CCCN(S(=O)(=O)c2ccc(Br)s2)C1` (centres undefined), -0.65% (inactive). With `COCCn1c(SCC(=O)Nc2ccc3c(c2)CCC3)nc2ccccc2c1=O` the figure was -0.72% (inactive). On to `O=C(Nc1ccc(N2C(=O)c3cccc4cccc(c34)C2=O)cc1)c1ccc(N2CCCCC2)c([N+](=O)[O-])c1`, for which the activation is 4.02% (inactive). `Cc1noc(NS(=O)(=O)c2ccc(NC(=O)c3oc4ccc(F)cc4c3C)cc2)c1C`: the activation was -0.81% (inactive). With `CC(C)(C)N1CC(c2nc3ccccc3n2Cc2ccc(F)cc2)CC1=O` (centres undefined) the figure was -1.38% (inactive); with `CC1CCN(C(=O)c2ccc3c(=O)n4c(nc3c2)CCCCC4)CC1`, 14.7% (active); with `COC(=O)c1cc(C(=O)OCC(=O)Nc2cc(C)on2)cc([N+](=O)[O-])c1`, 19.2% (inactive). With `COc1ccc2c(C)cc3nnnn3c2c1` the figure was 5% (inactive); with `CCN(CC)c1ccc(C(=O)OCC(=O)c2ccco2)cc1`, -1.72% (inactive). Regarding `CCN(CC)S(=O)(=O)c1ccc(NC(=O)c2cccnc2Cl)c(NC(=O)c2cccnc2Cl)c1`, the activation was 2.53% (inactive). The same measure for `O=C(CCNC(=O)c1ccccc1Cl)NN=Cc1ccco1`: 3.05% (inactive); for `COc1cc(C(=O)N2CCN(C3CCC(C)CC3)CC2)cc(OC)c1OC` (centres undefined): -7.26% (inactive); for `COCCNc1ncnc2c1ncn2[C@H]1CN(Cc2ccc(OC)cc2)C[C@@H](CO)O1`: 16.3% (active). The same measure for `Cc1cc2c(cc1C)[n+](C)cn2CC(O)COCC1CC=CCC1` (centres undefined): 4.04% (inactive); for `COc1ccc(N2CCN(C(c3cc4ccc(C)cc4[nH]c3=O)c3nnnn3C3CCCC3)CC2)cc1` (centres undefined): -3.66% (inactive). `Cc1ccc(C(=O)C(C)OC(=O)Cc2n[nH]c(=O)c3ccccc23)cc1C` (centres undefined): the activation was -4.11% (inactive). The same measure for `CCN(CC)S(=O)(=O)c1ccc2c3c(cccc13)C(=O)S2`: -6.1% (inactive); for `COc1ccc(CSc2nnnn2-c2ccc(O)cc2)cc1F`: -3.48% (inactive); for `CCOc1ccc(-n2c(SCC(=O)Nc3cc(C(=O)O)ccc3Cl)nc3ccccc3c2=O)cc1`: 17.1% (active). With `CC[C@]1(O)CC2CN(CCc3c([nH]c4ccccc34)[C@@](C(=O)OC)(c3cc4c(cc3OC)N(C=O)[C@H]3[C@@](O)(C(=O)OC)[C@H](OC(C)=O)[C@]5(CC)C=CCN6CC[C@]43[C@@H]65)C2)C1` (some centres undefined) the figure was -0.6% (inactive); with `O=C(Cn1c(=O)n(Cc2ccco2)c(=O)c2ccccc21)NCC1CCCO1` (centres undefined), 5.16% (inactive); with `CN(c1ccc2nc3ccccc3c(=O)n2n1)C1CCCCC1`, 11.4% (inactive). The same measure for `COC(=O)c1ccccc1NC(=O)Cn1nc(C(F)(F)F)c2c1CCC2`: -1.81% (inactive).

Consider `CCOc1ncccc1C(=O)Nc1ccc2c(c1)OCCO2`, for which the activation was -0.95% (inactive). With `CN(CC(=O)NCCc1ccc(F)cc1)CC(=O)Nc1ccc(F)c(F)c1F` the figure was 21.1% (active).

For the compound `O=C(NCc1ccncc1)NC12CC3CC(CC(C3)C1)C2`, the activation is 21.2% (active).

Turning to `COCCNc1nnc(SCC(=O)NNC(=O)c2ccco2)s1`, the activation is 2.78% (inactive). With `Cc1cc(=O)oc2c(C(=O)c3ccccc3)c(OCC(N)=O)ccc12`, the activation is -2.31% (inactive).

Take `O=C(O)CCS(=O)(=O)c1ccc(-c2ccccc2)cc1`: the activation was 20.7% (active).

For `Cc1nc(CN2CCN(C(=O)CCc3nnc(Cc4c[nH]c5ccccc45)o3)CC2)cs1`, the activation is -5.85% (inactive). With `COc1ccc(OC)c(S(=O)(=O)N2CCCC(C(=O)N3CCC(C(N)=O)CC3)C2)c1` (centres undefined) the figure was 6.48% (inactive); with `CCOC(=O)C1CCN(C(=O)/C=C/c2cc(OC)c(OC)c(OC)c2)CC1`, 0.77% (inactive). With `CCOC(=O)CNC(=O)CSc1ccc2nnc(-c3cccnc3)n2n1` the figure was -1.25% (inactive); with `CC1=NN(C(=O)CCc2ccccc2O)C(O)(C(F)(F)F)C1` (centres undefined), 5.29% (inactive); with `CNCC(O)CN1CCN(c2ccccc2OC)CC1` (centres undefined), 19.7% (active). The same measure for `O=C(Cn1nc(CNc2ccc(Cl)cc2)[n+]2c1CCCCC2)c1ccc(Cl)cc1`: -0.75% (inactive); for `CCc1ccccc1NC(=O)CCOc1ccccc1`: -7.57% (inactive); for `O=C(CCS(=O)(=O)c1ccccc1)NC1CCCC1`: 2.49% (inactive). In the case of `Cn1c(NC(=O)c2ccco2)c(-c2ccccc2Cl)c(=O)c2ccccc21`, the activation is 31% (active). The same measure for `O=C(c1ccc(C(F)(F)F)cc1)C1CCCN(C(=O)c2csnn2)C1` (centres undefined): 5.9% (inactive). The same measure for `Cc1c(-c2cccc(Cl)c2)nc2ccccc2c1C(=O)OCC(=O)N(C)C1CCS(=O)(=O)C1` (centres undefined): 22.5% (active); for `COc1ccc(CN2C(=O)C(CC(=O)NC3CCCCC3)CC(C(=O)N3CCOCC3)=C2C)cc1` (centres undefined): 0.19% (inactive); for `CCOc1ccc(S(=O)(=O)Nc2cccc(C(=O)NCC3(N4CCCCC4)CCCCC3)c2)cc1`: -3.09% (inactive). With `Cc1cc(Br)cn2c(Cc3ccsc3)c(-c3ccc(C#N)cc3)nc12` the figure was -5.22% (inactive); with `Cc1ccc(S(=O)(=O)N2CCCCC2)cc1C(=O)N1CCN(CCO)CC1`, 7.4% (inactive). Consider `CN1CCN(S(=O)(=O)c2cccc(C(=O)Nc3cccc(S(N)(=O)=O)c3)c2)CC1`, for which the activation was -0.95% (inactive).

On to `O=C(O)C1CCCN1S(=O)(=O)c1ccc2c(c1)CCC2` (centres undefined), for which the activation was -5.21% (inactive). Regarding `COc1ccccc1Nc1ncc(C(C)=O)c(C)n1`, the activation was 2.09% (inactive).

On to `COc1ccc(CCNC(=O)COC(=O)c2ccc[nH]c2=O)cc1`, for which the activation is 11.3% (inactive). With `Cc1cccc(C)c1-n1nnnc1C1(C)CCC(=O)N1CCOc1ccccc1` (centres undefined) the figure was 6% (inactive).
